Bioassay records as filed in PubChem.
DT40 TDP1 CPT = DT40-hTDP1 cell growth loss with CPT; 420,000 tested, 12% active; chicken DT40 Tdp1-/-;hTDP1 cells + 20 nM CPT, ATP luminescence, 48 h; Potency, µM (top dose mostly 46.2 µM), for the others: at the highest dose activity change, negative = growth inhibition, most hits filed as inhibitors; note: nearly all actives have a fitted effect of over 55% in size
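Cell growth measured by CellTiter-Glo luminescence after a minimum 48 h, 37 C compound exposure with 20 nM CPT in Tdp1-knockout DT40 cells stably expressing hTDP1, seeded 400/well; qHTS titration format.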
KB-3-1 cytotox = KB-3-1 parental cell cytotoxicity; KB-3-1 viability, CellTiter-Glo ATP luminescence, 72 h; Potency, µM (series often up to 46.1 µM), hits mostly cytotoxic; 400,000 tested, 1.4% active; note: nearly all actives have a fitted effect of over 60% in size
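Cells are dispensed, compounds pinned in, plates held at 37 °C for 72 h, then CellTiter-Glo is added and luminescence read after 10 minutes. Cell line: parental KB-3-1 in phenol-red-free DMEM, 10% FBS.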
TDP1 cell noCPT = qHTS for Inhibitors of human tyrosyl-DNA phosphodiesterase 1 (TDP1): qHTS in cells in absence of CPT. DT40 Tdp1-/- hTDP1 cells, no CPT, ATP luminescence, 48 h. Potency, µM (top dose mostly 46.2 µM), inactives show at the highest dose activity change, negative = growth inhibition, hits mostly inhibitors. AID 686978, 2013. 420,000 tested, 15% active; note: nearly all actives have a fitted effect of over 55% in size
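Growth kinetics read by CellTiter-Glo luminescence after ≥48 hr at 37 °C. Cells: DT40 Tdp1-/- stably carrying human TDP1, 400 per well, compound exposure in the absence of CPT (DMSO vehicle).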
HT1080NT lethal = kills 2HG-producing HT-1080-NT fibrosarcoma cells; HT-1080-NT fibrosarcoma viability, CellTiter-Glo ATP luminescence, 48 h; Potency, µM (highest dose often 46.1 µM), inactives show at the highest dose activity, negative = less viability, usual class: cytotoxic; 360,000 tested, 1.6% active; AID 686970;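 note: NT is the 2HG producing partner of a matched IDH1 knockdown line; 0% = DMSO-treated cells and -100% = media-only wells without cells; nearly all actives have a fitted effect of over 55% in size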
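Read-out is CellTiter-Glo luminescence after 10 minutes at room temperature, following 48 hours' compound treatment of HT-1080-NT cells (750 cells/well, RPMI, 5% FBS, 37 degrees C).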
KB-V1 MDR tox = kills drug-selected multidrug resistant KB-V1 cells; Potency, µM (doses to about 46.1 µM), actives largely listed as cytotoxic; KB-V1 MDR cells viability, CellTiter-Glo, 72 h; 400,000 tested, 3.4% active; note: nearly all actives have a fitted effect of over 60% in size
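KB-V1, DMEM (no phenol red) + 10% FBS; cpd pin-transferred, titration series; 72 h, 37 degrees C; CellTiter-Glo, luminescence. Data normalized, curve-fit.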
HT1080 IDH1KD tx = kills HT-1080 cells with IDH1 knockdown; HT-1080 IDH1 knockdown viability, ATP luminescence, 48 h; Potency, µM (series often up to 46.1 µM), without a hit: top-dose activity, negative = toxicity, most hits filed as cytotoxic; 360,000 tested, 2% active;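 note: 0% = DMSO wells and -100% = cell-free medium wells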
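Viability of IDH1-knockdown HT-1080 fibrosarcoma cells was assessed by CellTiter-Glo after 48 h at 37 °C with titrated compound; concentration-effect curves were classified by fit quality and response size.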
An asterisk follows results filed as active; i = inactive; ? = inconclusive; nt = no result shown; ! = a repeat was not active; [ ] = remark or other dose. Sampled rows, rich in hits. Any-hit rate of the full collection: about 19%. Calls come from the whole dose curve; as a rule, active = well fitted curve in the direction sought with a large enough effect; inconclusive = small, poorly fitted or top-dose-only effect, or another doubt; inactive = no such curve, though single readings can be large; an effect the other way counts as inactive or inconclusive. Unless noted, % is set by controls: 0 for no effect and ±100 for the full control effect; potency is the fitted concentration of half-maximal effect.

SMILES	DT40 TDP1 CPT	KB-3-1 cytotox	TDP1 cell noCPT	HT1080NT lethal	KB-V1 MDR tox	HT1080 IDH1KD tx
Cc1nc(N)nc(N)c1/C=C/C(C)(C)c1ccc(Cl)cc1	?	?	0.0326µM*	0.0291µM*	?	0.0082µM*
CCc1ccc2nc(SCC(=O)N3CC(=O)Nc4ccccc43)c(C#N)cc2c1	?	5.17µM*	16.4µM*	?	6.51µM*	5.8µM*
CSCCC(C(=O)Nc1c(C)cccc1C)n1c(-c2cnc(C)cn2)nc2ccccc21 (configuration not stated)	?	i	16.4µM*	-13.5%	?	-0.9%
COc1ccc(Br)cc1CNC(=O)Cc1cccs1	18.1%	i	-5.0%	-5.1%	i	-7.5%
Cc1ccc(CCNC(=O)c2ccc3nc(N4CCC(C)CC4)sc3c2)cc1	?	i	?	nt	i	nt
CC(C)(C)NC(=O)C(C1CC1)n1c(-c2ccccc2)nc2ccccc21 (configuration not stated)	10.3µM*	i	8.2µM*	5.3%	i	-12.4%
N#CCc1c(C#N)c(N)nc(N2CCN(S(=O)(=O)c3ccccc3)CC2)c1C#N	8.2µM*	i	16.4µM*	-10.1%	i	-0.1%
Cc1c(CCNC(=O)c2ccc(Br)o2)sc2nc(-c3ccc(F)cc3)nn12	11.6µM*	nt	4.61µM*	nt	nt	nt
CNCCCOc1ccc(Cl)cc1C(C)(C)C	?	?	16.4µM*	?	?	23.1µM*
CCCCNC(=O)C1(C)CCN1C(=O)c1ccc2ccccc2n1 (configuration not stated)	?	i	-20.7%	29.6%	i	4.3%
Nc1nc2ncn(COCCO)c2c(=O)[nH]1	18.1%	i	-4.0%	nt	i	nt
Cc1cccc(OCC(=O)N/N=C/c2ccc3c(c2)OCO3)c1	0.6%	i	-17.0%	1.1%	i	-1.2%
O=C(Nc1ccccc1C(=O)N/N=C/c1ccc(O)cc1)c1ccccc1	-23.9%	i	-26.9%	-11.0%	i	-2.1%
CC1CCCC(C)N1C(=O)CSc1nnc(C2CCCCC2)o1 (configuration not stated)	-18.4%	i	?	0.1%	i	0.2%
CCNc1nc(OC)nc(Oc2ccc(=O)n(-c3ccccc3)n2)n1	-19.6%	i	-7.6%	5.6%	i	6.1%
Cc1ccc(CNCCCSc2ncccn2)cc1	-6.7%	i	-25.6%	8.9%	i	19.7%
CC(C)NC(=O)/C(C#N)=C/c1cccc(NC(=O)c2ccccc2Cl)c1	?	i	14.6µM*	?	?	?
Cc1c(Cl)cccc1NC(=S)N/N=C/c1ccccc1Cl	?	i	?	-20.6%	?	-0.9%
COc1ccc(N2CCN(S(=O)(=O)c3cnc[nH]3)CC2)cc1	-11.8%	i	-14.5%	-2.5%	i	-3.5%
CC(=O)c1ccc(-c2cnc3c(NC=O)cc(-c4ccc(S(C)(=O)=O)cc4)cn23)cc1	8.2µM*	i	7.31µM*	?	i	6.51µM*
COc1cccc(N=Nc2c(N)[nH]n3c(=O)c4c(nc23)CCCC4)c1	?	?	?	-23.5%	?	-5.1%
CC(=O)C[C@H]1c2cc(C(F)(F)F)ccc2S(=O)(=O)N1c1ccccc1	?	?	-23.7%	0.0%	8.2µM*!	-0.5%
COc1ccc(S(=O)(=O)N(CC(=O)Nc2ccc(S(=O)(=O)N3CCOCC3)cc2)c2ccccc2)cc1	-68.2%	?	0.164µM*	-11.4%	5.17µM*	-14.6%
O=c1[nH]nc2c3ccccc3occ1-2	0.4%	i	2.8%	12.3%	i	1.0%
O=c1c2cc(N3CCOCC3)ccc2[nH]c(=S)n1CCN1CCCC1	-26.7%	i	-14.9%	-1.1%	i	0.7%
SMILES	DT40 TDP1 CPT	KB-3-1 cytotox	TDP1 cell noCPT	HT1080NT lethal	KB-V1 MDR tox	HT1080 IDH1KD tx
O=C(CSc1ccc(-c2ccco2)nn1)NCc1ccc(F)cc1	-11.0%	i	-19.1%	-3.1%	i	-6.5%
O=c1cc(-c2cccc(F)c2)[nH]c2ccccc12	1.03µM*	0.366µM*	0.581µM*	1.84µM*	?	1.46µM*
COc1ccc(OC)c(NC(=O)Nc2nc(C(N)c3ccccc3Cl)cs2)c1 (configuration not stated)	?	i	?	?	i	?
COc1cc(/C=N/NC(=O)C2C3CCCCC32C)cc(Br)c1O (configuration not stated)	-14.2%	i	-1.6%	-9.6%	i	-4.7%
CC(O)CCC(=O)NCCNC(=O)CCC(C)O (configuration not stated)	25.9µM*	i	?	5.7%	i	10.8%
CC(C)(C)[C@H]1COC(=O)[C@@H](Cc2ccc(F)cc2)C/C=C\C[C@@H](CC(=O)N[C@@H](CO)Cc2ccccc2)C(=O)N1	?	i	18.4µM*	-8.4%	i	-3.4%
COCCCNC(=O)/C(C#N)=C/c1c(N2CCN(C)CC2)nc2c(C)cccn2c1=O	8.9%	i	3.1%	0.7%	i	16.6%
CC(=O)Nc1nonc1-c1nnc(SCC(=O)Nc2ccc(C)c(Cl)c2)n1-c1ccccc1	?	i	16.4µM*	nt	i	nt
Brc1cc2c(cc1Br)OCCOCCOCCOCCO2	14.6µM*	i	10.3µM*	-2.5%	i	-0.1%
c1ccc(Oc2nc(N3CCOCC3)nc(N3CCOCC3)n2)cc1	?	i	-22.4%	2.1%	?	-8.4%
Clc1ccc(-c2csc(-c3cccnc3)n2)s1	1.6%	i	-18.6%	28.6%	i	12.4%
O=C(Cn1ncc(Cl)c(Cl)c1=O)NC1CCCCC1	10.3µM*	?	14.6µM*	13µM*	i	14.6µM*
O=C(CSc1nc(O)c(C/C=C/c2ccccc2)c(=O)[nH]1)Nc1cccc(F)c1	3.7%	i	-29.7%	nt	i	nt
